The values that follow come from PubChem BioAssay AID1259417 (TB Discovery Research, Infectious Disease Research Institute, 2018).

The test in a line: M. tuberculosis growth inhibition, HTS (AID 1259417).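 Also: bacteria grown with compound for 5 days at 37 °C.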 As to conditions: stronger effect = higher value, concentration not given here.
Where [1] appears, read: M. tuberculosis DsRed fluorescence growth inhibition.
The mark [2] stands for this setting: M. tuberculosis growth inhibition.

Among all 1,100 compounds or so, about 760 (69%) were called active. No rule for the calls is given here. So high a share suggests a set chosen from earlier hits. This is one part of the list.

For the compound `COc1ccccc1NC(=O)CSc1nc(-c2ccccc2)cc(C(F)(F)F)c1C#N`, the inhibition is 0.888% (inactive) under setting [1] and 24.8% under setting [2].

`O=S1(=O)C=CC2ON=C(c3ccc(C(F)(F)F)cc3)C21` (centres undefined): the inhibition by setting is: under setting [1], 99.5% (active); under setting [2], 96.8%.

Consider `Cn1c(NC(=S)Nc2ccccc2)nc2ccccc21`, for which the inhibition was 21.4% (active) under setting [1] and 48.5% under setting [2].

`CS(=O)(=O)Nc1cccc(C2=NN(c3nc(-c4ccccc4)c4cc(Cl)ccc4n3)C(c3ccco3)C2)c1` (centres undefined): the inhibition is, setting by setting: under setting [1], 7.39% (inactive); under setting [2], -23.7%.

Turning to `CCOC(=O)CSc1nnc(-c2ccc(Cl)cc2Cl)o1`, the inhibition reads like this: under setting [1], 78.6% (active); under setting [2], 85.5%.

In the case of `Cc1cccc(-c2nsc(SCC(=O)NCC3CCCO3)n2)c1` (centres undefined), the inhibition under setting [1] was 94.3% (active) and the inhibition under setting [2] is 76.8%.

As for `Cc1ccc(C)c(-c2nnc(NC(=O)c3ccc([N+](=O)[O-])s3)o2)c1`, the inhibition was 98.9% (active) under setting [1] and 97.4% under setting [2].

With `Cc1ccc(-c2c[n+](CC(=O)Nc3nc(-c4ccc(F)cc4)cs3)c3n2CCC3)cc1`, the inhibition is, setting by setting: under setting [1], 15.8% (inactive); under setting [2], 14.8%.

As for `O=C(Nc1nnc(-c2ccc3c(c2)CCCC3)o1)c1cc(Cl)sc1Cl`, the inhibition was 52.2% (active) under setting [1] and 48.6% under setting [2].

`Clc1cccc(Nc2nc(NCc3ccco3)c3ccccc3n2)c1`: the inhibition runs as follows: under setting [1], 41.8% (active); under setting [2], 5.69%.

Consider `O=S(Cc1ccccc1)c1nc2ccccc2s1` (centres undefined), for which the inhibition under setting [1] was 51.3% (active) and the inhibition under setting [2] was found to be 74.9%.

Regarding `CCOC(=O)COc1ccc2c(=O)c(-c3ccc(OC)c(OC)c3)c(C(=O)OCC)oc2c1`, the inhibition under setting [1] is 34.4% (active) and the inhibition under setting [2] worked out at 64.4%.

For the compound `O=C(OCC#CCSc1nnc(-c2ccc(Br)cc2)o1)c1cccs1`, the inhibition reads like this: under setting [1], 33.6% (active); under setting [2], 31.6%.

Consider `CCOC(=O)COc1ccc(S(=O)(=O)Nc2c(C)cccc2CC)cc1`, for which the inhibition was 53% (active) under setting [1] and 92.2% under setting [2].

As to `O=C(CCNc1ccc(Cl)c(C(F)(F)F)c1)c1cccs1`, the inhibition by setting is: under setting [1], 10.9% (active); under setting [2], 35.4%.

Consider `CCOC(=O)Cn1nnc(-c2ccc(OCc3ccccc3F)cc2)n1`, for which the inhibition is 50% (active) under setting [1] and 91.6% under setting [2].

For `COc1cc(CNC23CC4CC(CC(C4)C2)C3)ccc1OCc1ccccc1`, the inhibition was 99.4% (active) under setting [1] and 96.2% under setting [2].

Take `Cc1ccc(Nc2ccc(-n3ccnc3)nn2)cc1Cl`: the inhibition is, setting by setting: under setting [1], 42% (active); under setting [2], 27.3%.

For `O=C(OCn1nnc2ccccc2c1=O)c1cccs1`, the inhibition runs as follows: under setting [1], 42.4% (active); under setting [2], 57.1%.

With `O=C(CC12CC3CC(CC(C3)C1)C2)Nc1ccc2ccccc2c1`, the inhibition by setting is: under setting [1], 99.1% (active); under setting [2], 96.6%.

`Cc1ccnc(NC(=O)COc2ccc([N+](=O)[O-])cc2)c1`: the inhibition reads like this: under setting [1], -0.546% (inactive); under setting [2], 11.9%.

Consider `Cc1cc(OCCCCn2ccnc2)cc(C(C)C)c1`, for which the inhibition was 100% (active) under setting [1] and 100% under setting [2].

Regarding `COC(=O)COc1ccc(NC(=O)COc2ccc(C)cc2C)cc1`, the inhibition by setting is: under setting [1], 99.4% (active); under setting [2], 99.7%.

For `Cc1ccc(NC(=O)N2CCC(c3nc4c(nnn4Cc4cccc(Cl)c4)c(=O)[nH]3)CC2)cc1`, the inhibition is 97.3% (active) under setting [1] and 99.6% under setting [2].

On to `Cc1ccc(OCCN2CCN(c3nc(NCc4ccccc4)c4ccccc4n3)CC2)cc1`, for which the inhibition is -1.14% (inactive) under setting [1] and -0.136% under setting [2].

Regarding `Cc1ccc(NCc2nnc(SCC(=O)OC3CCCCC3)o2)c(C)c1`, the inhibition reads like this: under setting [1], 91.7% (active); under setting [2], 95%.

`COc1c2ccoc2nc2c(OC)cccc12`: the inhibition was 98.6% (active) under setting [1] and 99.6% under setting [2].

For the compound `O=C(OCC#CCSc1nnc(-c2ccc([N+](=O)[O-])cc2)o1)c1cccs1`, the inhibition reads like this: under setting [1], 65.7% (active); under setting [2], 72.9%.

For `O=C(OCC#CCSc1nnc(-c2ccccc2)o1)c1ccco1`, the inhibition runs as follows: under setting [1], 44% (active); under setting [2], 10.3%.

With `O=C(Cn1nc(CNc2ccc(Cl)cc2)[n+]2c1CCCCC2)c1ccc(Br)cc1`, the inhibition reads like this: under setting [1], 92.9% (active); under setting [2], 94.4%.

As for `CCOC(=O)c1cnc(-n2nc(C)cc2C)nc1NCCc1ccccc1`, the inhibition under setting [1] is 101% (active) and the inhibition under setting [2] came out at 101%.

On to `CCc1ccc(/C=C/C(=O)C2C(=O)c3ccccc3C2=O)cc1`, for which the inhibition by setting is: under setting [1], 100% (active); under setting [2], 99.5%.

Take `COC(=O)COc1ccc(C=C(C#N)c2nc3ccccc3[nH]2)cc1`: the inhibition reads like this: under setting [1], 59.4% (active); under setting [2], 79.9%.

`O=C(Nc1ccc(S(=O)(=O)N2CCC(c3nc4ccccc4[nH]3)CC2)cc1)c1cccc(Cl)c1`: the inhibition is 0.997% (inactive) under setting [1] and -16% under setting [2].

`N=c1sc(/C=C2\C=Nc3ccccc32)c(O)n1-c1nccs1`: the inhibition is 97.2% (active) under setting [1] and 94.9% under setting [2].

With `COc1ccc(NC(=O)CC23CC4CC(CC(C4)C2)C3)cc1Cl`, the inhibition is, setting by setting: under setting [1], 97.4% (active); under setting [2], 86.9%.

With `CCn1c(C=Cc2ccc([N+](=O)[O-])o2)nc2ccc(I)cc2c1=O`, the inhibition is, setting by setting: under setting [1], 36.1% (active); under setting [2], 34.3%.

As for `Cc1ccc(-c2nnc(SCC#CCOC(=O)c3ccco3)o2)cc1`, the inhibition under setting [1] was 35.7% (active) and the inhibition under setting [2] was found to be 20.4%.

On to `O=c1cc(Cc2ccccc2)nc2c(-c3ccccc3)c[nH]n12`, for which the inhibition under setting [1] is 93% (active) and the inhibition under setting [2] was determined as 96.9%.

On to `CC(C)(C)NCCCCOc1ccc(Cl)cc1C(C)(C)C`, for which the inhibition is, setting by setting: under setting [1], 59% (active); under setting [2], 43.9%.

`CCOC(=O)c1cc(-c2csc(-c3ccc(C(F)(F)F)cc3)n2)on1`: the inhibition runs as follows: under setting [1], 63.4% (active); under setting [2], 83.4%.

Take `COc1cc(CNC(C)c2ccccc2)cc(Cl)c1OCC(=O)Nc1ccccc1` (centres undefined): the inhibition was 29.9% (active) under setting [1] and 19% under setting [2].

As to `CCOC(=O)CCc1c(C)c(C#N)c2[nH]c3ccccc3n2c1=O`, the inhibition under setting [1] is 98.3% (active) and the inhibition under setting [2] was determined as 96.2%.

On to `Cc1ccc(-c2csc3nc(SCC(N)=O)n(-c4ccccc4)c(=O)c23)cc1C`, for which the inhibition runs as follows: under setting [1], 4.1% (inactive); under setting [2], -0.946%.

`COc1ccc(OCC(=O)Nc2cccc(Cl)c2)cc1`: the inhibition is 6.16% (inactive) under setting [1] and -19% under setting [2].

`CCOC(=O)CSc1nnc(-c2ccc([N+](=O)[O-])cc2)o1`: the inhibition runs as follows: under setting [1], 95.7% (active); under setting [2], 95.6%.

Regarding `Cc1cccc(Nc2nc(N)nc(CN3CCN(c4cccc(Cl)c4)CC3)n2)c1`, the inhibition by setting is: under setting [1], 33.7% (active); under setting [2], 47.4%.

Turning to `Oc1ccc(CNc2ccccc2O)cc1`, the inhibition by setting is: under setting [1], 98.3% (active); under setting [2], 97.3%.

Regarding `O=C(CSc1ccc(Cl)cc1)Nc1ccc(Br)cn1`, the inhibition is 2.64% (active) under setting [1] and 38% under setting [2].

Regarding `O=S(=O)(Nc1cc(Sc2cccc3cccnc23)c(O)c2ccccc12)c1ccccc1`, the inhibition is 3.26% (active) under setting [1] and 44.3% under setting [2].

With `CCOc1ccc(-c2nnc(SCC(=O)Nc3cc(C)on3)o2)cc1`, the inhibition under setting [1] is -1.63% (active) and the inhibition under setting [2] was found to be 32.7%.

In the case of `Cc1cccc(C(=O)Nc2nc3ccccc3[nH]2)c1`, the inhibition runs as follows: under setting [1], 36.9% (active); under setting [2], 35.3%.

For the compound `c1c2c(cc3sc(N4CCCC4)nc13)OCO2`, the inhibition under setting [1] was 100% (active) and the inhibition under setting [2] was determined as 99.8%.

Take `CCOc1ccc2ccccc2c1C(=O)Nc1sc(C)c(C)c1C(N)=O`: the inhibition was 9.82% (inactive) under setting [1] and 9.7% under setting [2].

Consider `Cc1ccc(C2CC(C(F)(F)F)n3nc(C(=O)NCc4ccco4)cc3N2)cc1` (centres undefined), for which the inhibition runs as follows: under setting [1], 80% (active); under setting [2], 76.1%.

In the case of `CCOC(=O)c1c(NC(=O)C2COc3ccccc3O2)sc2c1CC(C)(C)NC2(C)C` (centres undefined), the inhibition is 29.1% (inactive) under setting [1] and -2.75% under setting [2].

As to `CCOC(=O)c1c(-c2ccc(C)o2)csc1NC(=S)NC(=O)N(C)C`, the inhibition is, setting by setting: under setting [1], 2.65% (inactive); under setting [2], -1.32%.
